Screens as filed in PubChem.
In the library only some 4.1% were active in any assay of this set; here they are far more common.
ALR inh: inhibitors of human ALR sulfhydryl oxidase, primary screen, biochemical, H2O2 detection, HRP-luminol luminescence, single point; FAD-linked sulfhydryl oxidase ALR (Homo sapiens), P55789; purified ALR, DTT oxidation; inhibition, % (test concentration not listed); hit rate 3.8% among 290,000; AID 485317, 2010;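 active = mean replicate inhibition above about 79%, with every replicate also reaching it, limit read from the data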
Target sequence (P55789 whole entry, looked up): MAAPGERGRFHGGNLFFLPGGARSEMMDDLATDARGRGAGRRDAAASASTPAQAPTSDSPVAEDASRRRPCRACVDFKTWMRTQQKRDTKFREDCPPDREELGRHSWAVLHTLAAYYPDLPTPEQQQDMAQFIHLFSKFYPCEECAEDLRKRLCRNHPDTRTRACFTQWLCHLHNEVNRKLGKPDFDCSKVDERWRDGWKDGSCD
NSD2 inh: NSD2 histone methyltransferase inhibitors, primary screen, biochemical, AlphaScreen, single concentration, set 2; Histone-lysine N-methyltransferase NSD2 (Homo sapiens), O96028; NSD2 peptide methylation, 120 min; inhibition, % at 12.5 µM; hit rate 0.54% among 310,000; AID 743445, 2014; in the data active = inhibition above about 50%
PglD DTNB: C. jejuni PglD acetyltransferase inhibitors, primary screen, biochemical, DTNB colorimetric, single point | UDP-N-acetylbacillosamine N-acetyltransferase PglD (Campylobacter jejuni) | hit rate 0.098% among 360,000 | purified PglD enzyme, DTNB colorimetric CoA detection | AID 602405, 2012 | inhibition, % at 12.5 µM; in the data active = inhibition above about 16%, passing the limit was not always enough
HIV Env fusion: inhibitors of HIV-1 Env-driven cell-cell fusion, primary screen, HeLa-JRFL effector, CEM21 target cells, luciferase | hit rate 1.1% among 360,000 | inhibition, % at 12.3 µM;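 active = mean replicate inhibition score of at least 50 and every replicate individually at or above 50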
F508del corr: F508del CFTR correction, initial screen, CFBE line, single point; activity (quench increase), % at 7.58 µM; CFBE cells, YFP halide quenching; stimulated with forskolin plus potentiator P3; % fluorescence drop versus neutral controls; hit rate 0.36% among 350,000;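 active = mean added fluorescence quench of at least 8% versus neutral control, with both replicates also reaching 8%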;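 also: cells transiently co-express mutant CFTR-F508del with the halide-sensitive YFP; corrector assay measuring rescue of mutant channel to the surface after 24 h compound exposure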
Casp6 inh: human caspase-6 inhibitors, primary screen, biochemical, VEID-R110 fluorescence, single point, set 2; P55212; purified caspase-6, Z-VEID-R110 cleavage fluorescence; inhibition, % at 12.5 µM; hit rate 0.53% among 350,000; AID 686996, 2013;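 active = mean inhibition across replicates at least about 35%, with every replicate also reaching that limit, limit read from the data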
Target sequence (P55212 24-179 limits assumed): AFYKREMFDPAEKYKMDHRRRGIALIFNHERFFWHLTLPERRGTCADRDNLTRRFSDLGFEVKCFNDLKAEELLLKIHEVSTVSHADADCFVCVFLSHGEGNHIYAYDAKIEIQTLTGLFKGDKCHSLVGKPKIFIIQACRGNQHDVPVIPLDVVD
Target sequence (P55212 194-293 limits assumed): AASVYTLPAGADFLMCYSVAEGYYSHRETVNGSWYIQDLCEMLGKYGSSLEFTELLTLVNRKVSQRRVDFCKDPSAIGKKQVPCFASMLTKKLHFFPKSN
Large screens that a line does not name were inactive; [ ] = dose if it differs, or a comment.

C[C@@H]1CN([C@@H](C)CO)S(=O)(=O)c2ccc(-c3cccnc3)cc2O[C@@H]1CN(C)C(=O)CC1CC1	none (no result: ALR inh, NSD2 inh)
Cc1ccc(-c2csc(NS(=O)(=O)c3cccc(F)c3)n2)o1	Casp6 inh 41
C=CCn1c(C(C)NC(=O)c2ccc(C)cc2)n[nH]c1=S (configuration not stated)	ALR inh 95
Cc1sc(NC(=O)CSC2=NCCS2)nc1-c1ccccc1	ALR inh 99 (no result: F508del corr, Casp6 inh)
C[C@@H]1CCCCO[C@H](CN(C)C(=O)Nc2ccc(F)cc2)[C@H](C)CN([C@H](C)CO)C(=O)c2cc(NC(=O)CCC(F)(F)F)ccc2O1	none (no result: ALR inh, NSD2 inh)
COc1cccc(N2CCN(C(=O)NC3CCCCC3)CC2)c1	ALR inh 77 (no result: HIV Env fusion, F508del corr, Casp6 inh)
COc1ccccc1/C=C/C(=O)NCC(=O)N/N=C/c1ccc2c(c1)OCO2	ALR inh 88 (no result: PglD DTNB)
O=C(Nc1ccc(Cl)cn1)c1ccccc1[N+](=O)[O-]	none
C[C@@H]1CCCCO[C@H](CN(C)S(=O)(=O)c2cn(C)cn2)[C@H](C)CN([C@H](C)CO)C(=O)c2cc(NS(=O)(=O)c3ccccc3)ccc2O1	none (no result: ALR inh, NSD2 inh, PglD DTNB, HIV Env fusion)
CC(C)CCN1CCN(C2CCN(c3ccc4c(c3)OCO4)CC2)CC1CCO (configuration not stated)	ALR inh 99
Cc1cccc(NC(=O)CCOc2ccccc2)c1	ALR inh 98.0 (no result: PglD DTNB, HIV Env fusion, F508del corr, Casp6 inh)
CN(CCO)c1ccc(C=NNc2ccc([N+](=O)[O-])cc2S(=O)(=O)Nc2ccccc2C(=O)O)cc1	ALR inh 99.0, Casp6 inh 37.3 (no result: NSD2 inh)
C[C@@H]1CCCCO[C@H](CN(C)C(=O)c2ccccc2)[C@@H](C)CN([C@H](C)CO)C(=O)c2cc(NS(=O)(=O)c3ccc(Cl)cc3)ccc2O1	none (no result: ALR inh, NSD2 inh)
N#Cc1c(N)sc2c1CCCCCC2	ALR inh 99 (no result: PglD DTNB, F508del corr, Casp6 inh)
CCN(CC)c1ccc(/C=C2\NC(=O)NC2=O)cc1	ALR inh 99 (no result: F508del corr, Casp6 inh)
CO[C@@H]1CN(C)C(=O)c2ccc(NC(=O)Nc3cccc(F)c3)cc2OC[C@@H](C)NC[C@@H]1C	none (no result: ALR inh, NSD2 inh)
Cc1cccc(N2CCN(C(=O)C3CCN(S(=O)(=O)c4c(C)noc4C)CC3)CC2C)c1 (configuration not stated)	ALR inh 97.7 (no result: PglD DTNB)
COc1ccc(-c2csc3[nH]c(=S)n(-c4ccccc4)c(=O)c23)cc1OC	ALR inh 83
O=C(CC(F)(F)F)N1C[C@H]2[C@@H](c3ccccc31)[C@@H](CO)N2CC1CCCCC1	none (no result: ALR inh, NSD2 inh, HIV Env fusion)
Cc1ccc(S(=O)(=O)N(C)C[C@@H]2Oc3ccc(NC(=O)C4CCCCC4)cc3CC(=O)N([C@H](C)CO)C[C@@H]2C)cc1	HIV Env fusion 95[16.7 µM] (no result: ALR inh, NSD2 inh)
CSCCC(C(=O)N1CC2(C)CC1CC(C)(C)C2)N1C(=O)c2ccccc2C1=O (configuration not stated)	HIV Env fusion 34 (no result: F508del corr, Casp6 inh)
O=C1[C@H]2[C@@H](c3ccc(F)cc3)N3C(=O)N(c4cccc(Cl)c4)C(=O)[C@@]3(Cc3ccc(Cl)cc3)[C@H]2C(=O)N1C1CCCCC1	HIV Env fusion 99 (no result: NSD2 inh)
COc1ccc([C@H]2CC(=O)C=C(c3c(OC)cccc3OC)C2)cc1	F508del corr 11 (no result: NSD2 inh)
CCCCCCOC(=O)C[N+](C)(C)CCOC1CC2CCC1(C)C2(C)C (configuration not stated)	none (no result: ALR inh, F508del corr, Casp6 inh)
Cc1cccc(CSc2ccc(-c3ccco3)nn2)c1	ALR inh 98
COc1cc(/C=N/NC(=O)C2=NNC(=O)C2C)ccc1O (configuration not stated)	ALR inh 98 (no result: PglD DTNB)
COc1cc(/C=N/NC(=O)c2cccc(NC(=O)c3ccccc3C)c2)ccc1O	ALR inh 95
O=C(Cn1nnc(-c2ccccc2)n1)OCc1ccccc1	none (no result: F508del corr, Casp6 inh)
Cc1nn(CCc2n[nH]c(=S)n2-c2ccc(F)c(Cl)c2)c(C)c1[N+](=O)[O-]	ALR inh 92 (no result: F508del corr, Casp6 inh)
Nc1cc(C(Cl)=C(Cl)Cl)c(S(N)(=O)=O)cc1S(N)(=O)=O	Casp6 inh 76 (no result: NSD2 inh)
CO[C@H]1CN(C)C(=O)c2ccc(NC(=O)C3CC3)cc2OC[C@H](C)N(C(=O)c2ccncc2)C[C@H]1C	none (no result: ALR inh, NSD2 inh)
Cc1nc(SCC(=O)Nc2nc3ccccc3s2)c(C#N)c(C)c1C	HIV Env fusion 63 (no result: PglD DTNB)
CCN(CC(=O)Nc1ccc(NC(C)=O)cc1)C(=O)c1ccc(N2CCC(C)CC2)c([N+](=O)[O-])c1	F508del corr 41 (no result: HIV Env fusion)
C=C[C@]1(C)C=C2CC[C@H]3[C@@](C)(CCC[C@@]3(C)C(=O)O)[C@@H]2CC1	none (no result: NSD2 inh, HIV Env fusion, F508del corr, Casp6 inh)
C[C@@]12C(=O)N(CC3CCCO3)CC(=O)N1[C@@H]1c3ccccc3OC[C@@H]1[C@@H]2c1ccccc1 (some centres not stated)	none (no result: ALR inh, NSD2 inh, HIV Env fusion)
Cc1nc2ccc(-c3nc4ccc(N)cc4[nH]3)cc2[nH]1	ALR inh 99.5 (no result: PglD DTNB)
C/C(=N\NC(=O)c1csc2ccccc12)c1ccc(O)cc1	ALR inh 100 (no result: HIV Env fusion, F508del corr, Casp6 inh)
Cc1cc(Br)ccc1NCc1ccccn1	ALR inh 98.4 (no result: PglD DTNB, F508del corr, Casp6 inh)
CC(=O)Nc1ccc(S[C@@H](CCN2CC[C@H](C(C)(C)C)CCC2=O)c2ccccc2)cc1	ALR inh 97 (no result: NSD2 inh)
COc1ccc(NC(=O)CSCC(=O)Nc2cc(Cl)ccc2N2CCOCC2)cc1	none
CCOC(=O)N1CCC(N2C(=O)c3ccccc3C2Nc2ccc(C)cc2)CC1 (configuration not stated)	ALR inh 99 (no result: NSD2 inh)
CCOC(=O)/C(C#N)=C/c1ccc(OC(=O)c2ccccn2)cc1	ALR inh 98 (no result: F508del corr)
CNCCCC1c2ccccc2C=Cc2ccccc21	none (no result: NSD2 inh, HIV Env fusion)
COc1ccccc1-n1c(SCC(=O)Nc2ccc(C)cc2)nc(O)cc1=O	ALR inh 97.9 (no result: F508del corr, Casp6 inh)
CO[C@@H]1CN(C)C(=O)c2cc(NC(=O)Nc3ccccc3)ccc2OC[C@@H](C)N(C(=O)Nc2c(C)noc2C)C[C@@H]1C	none (no result: ALR inh, NSD2 inh, HIV Env fusion)
O=C(CC1CCCC1)N1CCCC(Nc2ccc(F)cc2)C1 (configuration not stated)	ALR inh 98.6
Cc1nc2oc3c(NCC4CCCO4)ncnc3c2c2c1COC(C)(C)C2 (configuration not stated)	none (no result: F508del corr, Casp6 inh)
COc1cc(/C=C/C(=O)Nc2ccncc2)cc(OC)c1OC	ALR inh 85.2 (no result: PglD DTNB, F508del corr, Casp6 inh)
COCC(=O)Nc1ccc2c(c1)C(=O)N(C)[C@H]1CC[C@H](CC(=O)NCc3ccc(OC)cc3)O[C@H]1CO2	none (no result: ALR inh, NSD2 inh, Casp6 inh)
C[C@H]1CCCCO[C@H](CN(C)C(=O)NC2CCCCC2)[C@@H](C)CN([C@@H](C)CO)C(=O)c2cc(NC(=O)CCCN(C)C)ccc2O1	none (no result: ALR inh, NSD2 inh)
O=C(Nc1ccc(OCC(=O)N2CCOCC2)cc1)Nc1cccc(Cl)c1	none (no result: PglD DTNB, F508del corr)
COc1ccc(OC)c(S(=O)(=O)NC(C)c2cnn(-c3ccccn3)c2C)c1 (configuration not stated)	none
Cc1noc(C)c1NC(=O)Nc1ccc2c(c1)CC(=O)N([C@H](C)CO)C[C@@H](C)[C@H](CN(C)Cc1ccc(Oc3ccccc3)cc1)O2	none (no result: ALR inh, NSD2 inh, Casp6 inh)
